# About 410 targets per protein were measured; listed, in parts, are those with the strongest signals and a random draw of the rest.
# B1: GS7807H-bfa-490-18-490 (Bacteroides fragilis) (protein)
# chain: GNLEEMNIDPDNATQTHPKLLLTQICMNAFKRGTDGMYATKKVIQADGESADQYYKWTRGSFGYYDNLRNVQKMGEEAERVNAPVYTALTKFFRAYYFYELTLRFGDIPYSQALKGEKEEIYTPEYDAQEDVFAGILQELREADEILANDASVIDGDIIYNGNSTQWRKLINSFRLKVLMTLSNHTTVGNINIASEFKNIATNSPLMNSLADNGQLVYLDQQGNRYPQFNAQWSGYYMDDTFIQRMRERRDPRLFIFSAQTNKGKTEGKPIDDFSSYEGGDPAAPYSDAIIKVSEGTISPINDRFRTDPIVEPTMLMGYAELQQILAEAVVRGWISGNAQTYYEKGIRASFSFYETHAKDYAGYLNENAVAQYLKEPLVDFTQASGTEEQIERIIMQKYLVTFYQGNWDSFYEQLRTGYPDFRRPAGTEIPKRWMYPQGEYDNNGTNVETAITRQFGAGNDKINQATWWQKKS
# Assays:
# Experiment in all cases: glycan array binding signal (z-score within array); higher = stronger binding
# Details in all cases: glycan notation: IUPAC condensed, linker removed
# [1] = molecular target: Fuc(a1-2)Gal(b1-3)GalNAc(b1-4)[Neu5Ac(a2-3)]Gal(b1-4)Glc
# Summary of the method: (§1)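 Columns mapping to the same glycan were averaged after glycan names were converted to IUPAC-condensed notation. The data come from 3228 arrays in the Consortium for Functional Glycomics database, limited to those with an available protein sequence. Binding is reported as a within-array Z-score averaged across arrays of one protein sequence and across linkers.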
# [2] = molecular target: Fuc(a1-2)Gal(b1-3)GlcNAc6S
# Summary of the method: as §1
# [3] = molecular target: Fuc(a1-2)Gal(b1-3)[Fuc(a1-4)]GlcNAc(b1-3)[Fuc(a1-3)[Gal(b1-4)]GlcNAc(b1-6)]Gal(b1-4)Glc
# Summary of the method: as §1
# [4] = molecular target: Fuc(a1-2)Gal(b1-4)Glc6S
# Summary of the method: as §1
# [5] = molecular target: Fuc(a1-2)Gal(b1-4)GlcNAc
# Summary of the method: as §1
# [6] = molecular target: Fuc(a1-2)Gal(b1-4)GlcNAc(b1-2)Man(a1-3)[Fuc(a1-2)Gal(b1-4)GlcNAc(b1-2)Man(a1-6)]Man(b1-4)GlcNAc(b1-4)[Fuc(a1-6)]GlcNAc
# Summary of the method: as §1
# [7] = molecular target: Fuc(a1-2)Gal(b1-4)GlcNAc(b1-3)Gal(b1-4)GlcNAc
# Summary of the method: as §1
# [8] = molecular target: Fuc(a1-2)Gal(b1-4)[Fuc(a1-3)]GlcNAc(b1-3)GalNAc
# Summary of the method: as §1
# [9] = molecular target: Fuc(a1-2)[Gal(a1-3)]Gal(b1-4)[Fuc(a1-3)]Glc
# Summary of the method: as §1
# [10] = molecular target: Fuc(a1-2)[GalNAc(a1-3)]Gal(b1-4)Glc
# Summary of the method: as §1
# [11] = molecular target: Fuc(a1-2)[GalNAc(a1-3)]Gal(b1-4)GlcNAc(b1-2)Man(a1-3)[Fuc(a1-2)[GalNAc(a1-3)]Gal(b1-4)GlcNAc(b1-2)Man(a1-6)]Man(b1-4)GlcNAc(b1-4)[Fuc(a1-6)]GlcNAc
# Summary of the method: as §1
# [12] = molecular target: Fuc(a1-2)[GalNAc(a1-3)]Gal(b1-4)GlcNAc(b1-6)GalNAc
# Summary of the method: as §1
# [13] = molecular target: Fuc(a1-2)[GalNAc(a1-3)]Gal(b1-4)[Fuc(a1-3)]GlcNAc
# Summary of the method: as §1
# [14] = molecular target: Fuc(a1-2)[GalNAc(a1-3)]Gal(b1-4)[Fuc(a1-3)]GlcNAc(b1-3)GalNAc
# Summary of the method: as §1
# [15] = molecular target: Fuc(a1-3)[Gal(b1-4)]GlcNAc(b1-2)Man(a1-3)[Fuc(a1-3)[Gal(b1-4)]GlcNAc(b1-2)Man(a1-6)]Man(b1-4)GlcNAc(b1-4)[Fuc(a1-6)]GlcNAc
# Summary of the method: as §1
# [16] = molecular target: Fuc(a1-3)[Gal(b1-4)]GlcNAc(b1-3)Gal(b1-4)[Fuc(a1-3)]GlcNAc(b1-3)Gal(b1-4)[Fuc(a1-3)]GlcNAc
# Summary of the method: as §1
# [17] = molecular target: Fuc(a1-3)[Gal(b1-4)]GlcNAc6S
# Summary of the method: as §1
# [18] = molecular target: Gal(a1-3)Gal(b1-4)[Fuc(a1-3)]GlcNAc(b1-2)Man(a1-3)[Gal(a1-3)Gal(b1-4)[Fuc(a1-3)]GlcNAc(b1-2)Man(a1-6)]Man(b1-4)GlcNAc(b1-4)GlcNAc
# Summary of the method: as §1
# [19] = molecular target: Gal(a1-4)Gal(b1-4)GlcNAc(b1-2)Man(a1-3)[Gal(a1-4)Gal(b1-4)GlcNAc(b1-2)Man(a1-6)]Man(b1-4)GlcNAc(b1-4)GlcNAc
# Summary of the method: as §1
# [20] = molecular target: Gal(b1-3)GlcNAc(b1-2)[Gal(b1-3)GlcNAc(b1-6)]Man(a1-6)[Gal(b1-3)GlcNAc(b1-2)Man(a1-3)]Man(b1-4)GlcNAc(b1-4)GlcNAc
# Summary of the method: as §1
# [21] = molecular target: Gal(b1-3)GlcNAc(b1-3)Gal(b1-4)[Fuc(a1-3)]GlcNAc
# Summary of the method: as §1
# [22] = molecular target: Gal(b1-3)GlcNAc(b1-6)Gal(b1-4)GlcNAc
# Summary of the method: as §1
# [23] = molecular target: Gal(b1-4)GlcNAc(b1-2)Man(a1-3)[Gal(b1-4)GlcNAc(b1-2)Man(a1-6)][GlcNAc(b1-4)]Man(b1-4)GlcNAc(b1-4)[Fuc(a1-6)]GlcNAc
# Summary of the method: as §1
# [24] = molecular target: Gal(b1-4)GlcNAc(b1-3)Gal(b1-4)GlcNAc(b1-2)[Gal(b1-4)GlcNAc(b1-3)Gal(b1-4)GlcNAc(b1-6)]Man(a1-6)[Gal(b1-4)GlcNAc(b1-3)Gal(b1-4)GlcNAc(b1-2)Man(a1-3)]Man(b1-4)GlcNAc(b1-4)GlcNAc
# Summary of the method: as §1
binder,measurement,setting,value
B1,glycan array binding signal (z-score),[1],-0.424
same,glycan array binding signal (z-score),[2],0.079
same,glycan array binding signal (z-score),[3],-0.223
same,glycan array binding signal (z-score),[4],-0.448
same,glycan array binding signal (z-score),[5],-0.024
same,glycan array binding signal (z-score),[6],2.33
same,glycan array binding signal (z-score),[7],-0.786
same,glycan array binding signal (z-score),[8],0.672
same,glycan array binding signal (z-score),[9],-0.426
same,glycan array binding signal (z-score),[10],-0.704
same,glycan array binding signal (z-score),[11],0.217
same,glycan array binding signal (z-score),[12],-0.479
same,glycan array binding signal (z-score),[13],0.449
same,glycan array binding signal (z-score),[14],0.984
same,glycan array binding signal (z-score),[15],1.38
same,glycan array binding signal (z-score),[16],0.166
same,glycan array binding signal (z-score),[17],-0.707
same,glycan array binding signal (z-score),[18],1.36
same,glycan array binding signal (z-score),[19],6.27
same,glycan array binding signal (z-score),[20],2.29
same,glycan array binding signal (z-score),[21],0.374
same,glycan array binding signal (z-score),[22],9.32
same,glycan array binding signal (z-score),[23],-0.8
same,glycan array binding signal (z-score),[24],11.2
